“And” between values parts separate entries of the source, which are not always exact repeats. Equal entries are not always repeated. Inconclusive results are not listed. The source holds several records for some structures; these can differ, active in one and inactive in another. The source made the active and inactive calls. Unless noted, calls come from the whole dose curve; as a rule, active = well fitted curve in the direction sought with a large enough effect; inconclusive = small, poorly fitted or top-dose-only effect, or another doubt; inactive = no such curve, though single readings can be large; an effect the other way counts as inactive or inconclusive.

In PubChem BioAssay (NCATS) one finds Potency data, which are given here for 26 molecules.

A short description of experiment [1]: qHTS for Inhibitors of Plasmodium falciparum (GB4) proliferation (AID 504315). Note: nearly all actives have a fitted effect of over 50% in size. Note: potency is the fitted concentration of half-maximal effect. An outline of the steps:
(§1)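 Erythrocytes infected with P. falciparum line (0.3% parasitemia, 2.5% hematocrit final) incubated with compounds 72 h at 37 °C, 5% CO2; SYBR Green lysis buffer added, fluorescence read next day. Normalized to 0.29 uM artemisinin and DMSO.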

A short description of experiment [2]: qHTS for Inhibitors of Plasmodium falciparum (7G8) proliferation (AID 504316). Note: nearly all actives have a fitted effect of over 65% in size. Note: potency is the fitted concentration of half-maximal effect. An outline of the steps: as §1
Experiment [3] can be described thus: qHTS for Inhibitors of Plasmodium falciparum (HB3) proliferation (AID 504318). Note: nearly all actives have a fitted effect of over 60% in size. Note: potency is the fitted concentration of half-maximal effect. An outline of the steps:
as §1

Experiment [4] in a line: qHTS for Inhibitors of Plasmodium falciparum (CP250) proliferation (AID 504320). Note: potency is the fitted concentration of half-maximal effect. A digest of the protocol:
as §1

The target of experiment [5] is Atrial natriuretic peptide receptor 1 (Homo sapiens) (UniProt P16066). The experiment can be described thus: Natriuretic polypeptide receptor (hNpr1) antagonism - Pilot CMLD screen (AID 1347052; calls by dose curve;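 note: HEK293 cells with hNpr1 stimulated by hNppA peptide at 0.1 nM; cGMP level read as GloSensor luciferase luminescence after agonist stimulation; series mostly up to about 9.2 µM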).
Sequence of Atrial natriuretic peptide receptor 1 (Homo sapiens) (P16066 whole entry, looked up): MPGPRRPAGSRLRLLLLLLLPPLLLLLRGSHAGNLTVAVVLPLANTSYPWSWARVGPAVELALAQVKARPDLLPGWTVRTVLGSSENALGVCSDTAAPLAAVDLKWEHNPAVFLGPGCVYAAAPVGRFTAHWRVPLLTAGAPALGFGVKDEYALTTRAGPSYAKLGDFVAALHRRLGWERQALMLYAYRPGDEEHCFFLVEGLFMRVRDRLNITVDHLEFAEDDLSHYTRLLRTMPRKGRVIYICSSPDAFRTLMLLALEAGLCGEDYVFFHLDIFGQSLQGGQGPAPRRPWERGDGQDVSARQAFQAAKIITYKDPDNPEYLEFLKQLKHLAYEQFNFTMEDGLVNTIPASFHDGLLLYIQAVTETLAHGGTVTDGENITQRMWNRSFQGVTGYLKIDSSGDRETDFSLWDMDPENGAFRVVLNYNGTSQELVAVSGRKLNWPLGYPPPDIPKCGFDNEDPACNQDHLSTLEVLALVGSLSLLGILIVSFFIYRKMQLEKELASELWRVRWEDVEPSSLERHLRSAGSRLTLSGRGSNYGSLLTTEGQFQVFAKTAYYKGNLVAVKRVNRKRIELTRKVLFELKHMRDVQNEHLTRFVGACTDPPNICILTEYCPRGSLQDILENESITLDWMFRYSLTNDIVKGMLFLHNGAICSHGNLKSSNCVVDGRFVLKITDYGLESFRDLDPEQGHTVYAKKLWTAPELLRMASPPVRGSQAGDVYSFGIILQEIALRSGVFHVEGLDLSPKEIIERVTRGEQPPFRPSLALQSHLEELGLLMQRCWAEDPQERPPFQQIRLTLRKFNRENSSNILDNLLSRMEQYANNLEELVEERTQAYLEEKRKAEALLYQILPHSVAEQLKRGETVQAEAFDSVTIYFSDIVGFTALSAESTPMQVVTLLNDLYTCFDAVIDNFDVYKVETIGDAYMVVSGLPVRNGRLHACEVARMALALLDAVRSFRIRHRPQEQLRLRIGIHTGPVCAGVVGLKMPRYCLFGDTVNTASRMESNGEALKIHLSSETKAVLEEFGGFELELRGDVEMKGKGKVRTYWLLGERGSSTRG

Turning to `COC(=O)[C@H](COC(C)(C)C)NC(=O)O[C@@H]1C(=O)c2cc(Br)ccc2O[C@H]1c1ccc2c(c1)OCO2`, the Potency entry in experiment [1], in experiment [2], in experiment [3], in experiment [4] and in experiment [5] was “inactive” throughout.
For the molecule `COC(=O)CC=C[C@@H](C)[C@H](OC)c1ccccc1Br`, the Potency result was “inactive and 1.51 µM (active)” in experiment [1]; “inactive and 1.9 µM (active)” in experiment [2]; “inactive and 1.9 µM (active)” in experiment [3]; “inactive and 1.35 µM (active)” in experiment [4]. Moreover, the Potency entry in experiment [5] was “inactive”.
Consider `COc1cccc([C@@H]2[C@@H](C)CC[C@@H]3C(=O)NC[C@H](O)CN32)c1`, for which the Potency entry in experiment [1], in experiment [2], in experiment [3], in experiment [4] and in experiment [5] was “inactive” throughout.
For `CC1(OC(=O)C2CCCC2)C(=O)C=C2C=C(c3ccsc3)N(C(CO)CO)C=C2C1=O` (configuration not stated), the Potency entry in experiment [1], in experiment [2], in experiment [3], in experiment [4] and in experiment [5] was “inactive” each time.
As to `CC(C)=CCCC(C)=CCON=C1C[C@@H](O)[C@@H](O)[C@@H]2[C@H]3C(=O)N(c4cccc(Oc5ccccc5)c4)C(=O)[C@@H]3CC[C@H]12`, the Potency result in experiment [1], in experiment [2], in experiment [3], in experiment [4] and in experiment [5] was “inactive” throughout.
For the molecule `COCC=CC1=CC2=CC(=O)C(C)(OC(=O)c3cnc4ccccc4n3)C(=O)C2=CN1CC1CC1` (configuration not stated), the Potency entry in experiment [1], in experiment [2], in experiment [3], in experiment [4] and in experiment [5] was “inactive” in each case.
Take `CC(C)OC(=O)[C@H]1O[C@H](CCCCOCc2ccccc2)[C@@H](C)[C@H]2O[C@H]21`: the Potency result in experiment [1], in experiment [2], in experiment [3], in experiment [4] and in experiment [5] was “inactive” throughout.
For `CCCC[C@]12Cc3cc(OC)c(OC)cc3[C@H](O1)C1=C(CC3(CCCCC3)OC1=O)O2`, the Potency entry in experiment [1], in experiment [2], in experiment [3], in experiment [4] and in experiment [5] was “inactive” throughout.
Consider `CC(C)=CCN1C(=O)[C@]2(OCCC=C[C@H]2C)c2c(Br)cccc21`, for which the Potency entry in experiment [1], in experiment [2], in experiment [3], in experiment [4] and in experiment [5] was “inactive” throughout.
For `CCOC(=O)NN=Cc1ccccc1-c1cc(OC)ccc1OC`, the Potency entry in experiment [1], in experiment [2], in experiment [3], in experiment [4] and in experiment [5] was “inactive” each time.
For the molecule `CC1(OC(=O)C2CCCC2)C(=O)C=C2C=C(c3ccsc3)N(CCc3ccccn3)C=C2C1=O` (configuration not stated), the Potency result in experiment [1], in experiment [2], in experiment [3], in experiment [4] and in experiment [5] was “inactive” each time.
Regarding `CCOC(=O)N1C2=NC(C(=O)OC)=C(C(=O)OC)[C@@H]3N(C)c4ccccc4[C@]23C[C@H]1C(=O)OC`, the Potency result in experiment [1], in experiment [2], in experiment [3], in experiment [4] and in experiment [5] was “inactive” in each case.
With `COC(=O)N[C@@H](CCc1ccccc1)[C@]1(C(=O)OC)CCCC1=O`, the Potency result in experiment [1], in experiment [2], in experiment [3], in experiment [4] and in experiment [5] was “inactive” each time.
Consider `COc1ccc(NC2=CC(c3ccccc3)N(c3ccc(OC)cc3)C2=O)cc1` (configuration not stated), for which the Potency entry in experiment [1], in experiment [2], in experiment [3], in experiment [4] and in experiment [5] was “inactive” in each case.
For the molecule `C#CCN1C(=O)[C@]2(O[C@H](C)CC3=CCCC32)c2c(Br)cccc21` (some centres not stated), the Potency entry in experiment [1], in experiment [2], in experiment [3], in experiment [4] and in experiment [5] was “inactive” throughout.
With `COC(=O)C1=C(C(=O)OC)[C@@H]2N(C)c3ccc(OC)cc3[C@@]23C[C@@H](C(=O)OC)N(C(=O)c2cc(C)oc2C)C3=N1`, the Potency entry in experiment [1], in experiment [2], in experiment [3], in experiment [4] and in experiment [5] was “inactive” each time.
Regarding `COc1ccc([C@]23Cc4c(ccc5ccccc45)[C@H](O2)c2c(cc(-c4ccccc4)oc2=O)O3)cc1`, the Potency result in experiment [1], in experiment [2], in experiment [3], in experiment [4] and in experiment [5] was “inactive” throughout.
As to `COC(=O)CCC(=O)OC1(C)C(=O)C=C2C=C(C3CC3)N(Cc3ccc4c(c3)OCO4)C=C2C1=O` (configuration not stated), the Potency result in experiment [1], in experiment [2], in experiment [3], in experiment [4] and in experiment [5] was “inactive” throughout.
On to `CC(=O)[C@H]1[C@H](CCc2ccccc2)NC(=O)N(Cc2ccccc2)[C@@H]1C`, for which the Potency result in experiment [1], in experiment [2], in experiment [3], in experiment [4] and in experiment [5] was “inactive” each time.
For the molecule `COc1cccc([C@@H]2Oc3ccc(Br)cc3C[C@@H]2OC(=O)N[S+](=O)([O-])c2ccc(C)cc2)c1`, the Potency result in experiment [1], in experiment [2], in experiment [3], in experiment [4] and in experiment [5] was “inactive” throughout.
As for `CC(C)(C)Nc1oc(-c2ccccc2)nc1-c1ccccc1`, the Potency entry in experiment [1], in experiment [2], in experiment [3], in experiment [4] and in experiment [5] was “inactive” each time.
Turning to `COC(=O)c1c(C(=O)OC)c2c3ccccc3cc(C3CC3)n2c1C(=O)OC`, the Potency entry in experiment [1], in experiment [2], in experiment [4] and in experiment [5] was “inactive” in each case.
On to `COCCN1C(=O)NC(CCc2ccccc2)C(C(=O)OC)=C1C` (configuration not stated), for which the Potency result in experiment [1], in experiment [2], in experiment [3], in experiment [4] and in experiment [5] was “inactive” each time.
With `CC1=CC[C@@H](C)O[C@@]2(C1)C(=O)Nc1ccccc12`, the Potency result in experiment [1], in experiment [2], in experiment [4] and in experiment [5] was “inactive” each time.
Take `COc1cc(CO[C@H]2C=C[C@@H](c3ccccc3)O[C@H]2CO)cc(OC)c1`: the Potency result in experiment [1], in experiment [2], in experiment [4] and in experiment [5] was “inactive” each time.
As to `C=CCOC(=O)N[C@@H](CCc1ccccc1)C(C(C)=O)C(C)=O`, the Potency entry in experiment [1], in experiment [2], in experiment [3], in experiment [4] and in experiment [5] was “inactive” in each case.
